PubChem BioAssay (Tox21)
Where “and” joins values, the source holds several entries; their conditions need not be identical. Equal values may be shown once. Inconclusive results are not listed. A call without a number means that no potency is given here. The source holds several records for some structures; these can differ, active in one and inactive in another. Calls of active or inactive are those of the source. Unless noted, the call rests on the fitted dose curve.

Legend:
[1] = Nuclear factor erythroid 2-related factor 2/antioxidant responsive element (Nrf2/ARE) small molecule agonists: qHTS cell viability counter screen in human keratinocytes (AID 1919968; active means well fitted curve in the direction sought with a large enough effect in the repeat runs; an effect the other way counts as inactive or inconclusive; further: nearly all actives have a fitted effect of over 55% in size)
How it was run: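 Measured as CellTiter-Fluor fluorescence, this readout tracks cytotoxicity in the same wells as the ARE-luciferase screen. HaCaT reporter cells (1,500/well) received compounds after a 5 h pre-incubation and were exposed for 23 h.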

[2] = Nuclear factor erythroid 2-related factor 2/antioxidant responsive element (Nrf2/ARE) small molecule agonists: luciferase reporter gene qHTS assay in human keratinocytes (AID 1919969); further: nearly all actives have a fitted effect of over 35% in size; further: potency means the concentration at half of the fitted maximal effect
[3] = biological target: Gonadotropin-releasing hormone receptor (Homo sapiens) (UniProt P30968); assay: Human gonadotropin-releasing hormone receptor (GnRHR) small molecule agonists, calcium flux assay in GnRHR-HEK293 cells (AID 1920063); further: nearly all actives have a fitted effect of over 35% in size
Sequence of Gonadotropin-releasing hormone receptor (Homo sapiens) (P30968 whole entry, looked up): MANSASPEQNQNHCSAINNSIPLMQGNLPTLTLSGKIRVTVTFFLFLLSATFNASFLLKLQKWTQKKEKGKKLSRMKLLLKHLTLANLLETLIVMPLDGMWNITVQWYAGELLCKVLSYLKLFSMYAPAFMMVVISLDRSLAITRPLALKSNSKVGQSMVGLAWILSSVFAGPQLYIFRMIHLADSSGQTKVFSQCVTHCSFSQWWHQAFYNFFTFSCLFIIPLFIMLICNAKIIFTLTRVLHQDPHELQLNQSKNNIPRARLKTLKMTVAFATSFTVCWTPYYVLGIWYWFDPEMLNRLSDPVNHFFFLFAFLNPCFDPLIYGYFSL
How it was run: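 Fluorescence kinetics (480 nm excitation, 540 nm emission; 3 min, 1 s steps) report calcium mobilisation in human GnRHR-HEK293 cells in agonist mode. Dye incubation: 1 h, 37 C.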

[4] = biological target: KiSS-1 receptor (Homo sapiens) (UniProt Q969F8); assay: Human kisspeptin (KISS1R) small molecule agonists, calcium flux assay in KISS1R-HEK293 cells (AID 1920064; active means well fitted curve in the direction sought with a large enough effect in the repeat runs; an effect the other way counts as inactive or inconclusive)
Sequence of KiSS-1 receptor (Homo sapiens) (Q969F8 whole entry, looked up): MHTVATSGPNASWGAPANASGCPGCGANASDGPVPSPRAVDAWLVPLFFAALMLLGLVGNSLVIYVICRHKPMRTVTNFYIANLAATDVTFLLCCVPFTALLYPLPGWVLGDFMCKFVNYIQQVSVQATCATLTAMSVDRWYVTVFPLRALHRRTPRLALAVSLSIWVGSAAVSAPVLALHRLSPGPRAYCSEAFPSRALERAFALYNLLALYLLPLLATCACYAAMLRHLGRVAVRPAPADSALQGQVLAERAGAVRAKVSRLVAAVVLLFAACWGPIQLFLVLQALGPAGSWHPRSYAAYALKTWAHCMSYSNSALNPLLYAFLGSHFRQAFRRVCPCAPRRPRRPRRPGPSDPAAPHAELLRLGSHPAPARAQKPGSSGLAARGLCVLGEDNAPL
How it was run: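 Measures KISS1R agonism through calcium-sensitive dye fluorescence in stably transfected HEK293 cells, read for 3 min after pin-tool compound delivery; 15-point titrations in triplicate.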

[5] = p53 small molecule agonists, cell-based qHTS assay with human liver microsomes (AID 1963577);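 further: p53 response element beta-lactamase reporter cells with liver microsomes plus NADPH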
How it was run: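 Cells carrying a p53-responsive bla reporter were rested 5 h (37 C, 5% CO2) before compound transfer. Human liver microsomes plus NADPH, 0.5 mg/mL final apiece, supplied metabolism during the 16 h 37 C exposure.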

[6] = p53 small molecule agonists, cell-based qHTS assay with human liver microsomes: qHTS cell viability counter screen (AID 1963579); further: nearly all actives have a fitted effect of over 45% in size
How it was run: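 Seed p53RE-bla cells at 4,000 per well; incubate 5 h at 37 C; add compound, human liver microsomes and NADPH; incubate 16 h at 37 C; add CellTiter-Glo; after 30 min at room temperature, read luminescence.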

[7] = p53 small molecule agonists, cell-based qHTS assay: qHTS cell viability counter screen (AID 1963581); further: nearly all actives have a fitted effect of over 45% in size
How it was run: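 In the same plates used for the p53 bla reporter, HCT-116 cells given compounds for 16 h at 37 C received CellTiter-Glo; luminescence was recorded 30 min later at room temperature.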

[8] = p53 small molecule agonists, cell-based qHTS assay (AID 1963582; active means well fitted activation curve with a large enough effect in the signal ratio in the repeat runs, not every such curve was filed as active; the % refers to the signal ratio)
How it was run: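 Compounds are pin-transferred in DMSO onto p53RE-bla cells and incubated 16 h at 37 C. The B/G FRET beta-lactamase substrate is then applied for 2 h at RT and fluorescence recorded.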

[9] = biological target: 5-hydroxytryptamine receptor 2A (Homo sapiens) (UniProt P28223); assay: 5-hydroxytryptamine receptor 2A (HTR2A) small molecule antagonists, cell-based qHTS assay (AID 1963586); further: nearly all actives have a fitted effect of over 45% in size
Sequence of 5-hydroxytryptamine receptor 2A (Homo sapiens) (P28223 whole entry, looked up): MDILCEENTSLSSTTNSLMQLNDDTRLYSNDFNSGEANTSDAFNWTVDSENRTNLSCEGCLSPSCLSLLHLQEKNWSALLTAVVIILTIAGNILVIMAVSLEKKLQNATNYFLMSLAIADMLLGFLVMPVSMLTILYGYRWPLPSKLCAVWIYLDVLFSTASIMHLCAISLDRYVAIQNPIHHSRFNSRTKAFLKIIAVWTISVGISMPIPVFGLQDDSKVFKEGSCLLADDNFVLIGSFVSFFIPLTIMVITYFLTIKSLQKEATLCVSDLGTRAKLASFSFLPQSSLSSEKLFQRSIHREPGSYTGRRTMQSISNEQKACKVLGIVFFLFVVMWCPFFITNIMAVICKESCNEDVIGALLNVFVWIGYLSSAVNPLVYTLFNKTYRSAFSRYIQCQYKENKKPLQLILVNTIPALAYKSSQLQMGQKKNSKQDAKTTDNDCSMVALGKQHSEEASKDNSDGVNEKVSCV
How it was run: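 Antagonist-mode intracellular calcium assay: DOI (4 nM) added after 5 min compound pre-incubation at room temperature to dye-loaded HTR2A-CHO cells. Fluorescence followed for 3 min, sampled every second.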

[10] = biological target: 5-hydroxytryptamine receptor 2A (Homo sapiens) (UniProt P28223); assay: 5-hydroxytryptamine receptor 2A (HTR2A) small molecule agonists, cell-based qHTS assay (AID 1963587); further: nearly all actives have a fitted effect of over 30% in size
How it was run: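 HTR2A-CHO cells, plated 18 h at 37 C/5% CO2, dye-loaded 1 h at 37 C; compounds in DMSO added by pin tool (agonist mode). Intracellular calcium flux read as kinetic fluorescence on FDSS over 2 min at 1 s intervals.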

[11] = biological target: Muscarinic acetylcholine receptor M1 (Homo sapiens) (UniProt P11229); assay: Cholinergic receptor muscarinic 1 (CHRM1) small molecule agonists, cell-based qHTS assay (AID 1963589); further: nearly all actives have a fitted effect of over 35% in size
Sequence of Muscarinic acetylcholine receptor M1 (Homo sapiens) (P11229 whole entry, looked up): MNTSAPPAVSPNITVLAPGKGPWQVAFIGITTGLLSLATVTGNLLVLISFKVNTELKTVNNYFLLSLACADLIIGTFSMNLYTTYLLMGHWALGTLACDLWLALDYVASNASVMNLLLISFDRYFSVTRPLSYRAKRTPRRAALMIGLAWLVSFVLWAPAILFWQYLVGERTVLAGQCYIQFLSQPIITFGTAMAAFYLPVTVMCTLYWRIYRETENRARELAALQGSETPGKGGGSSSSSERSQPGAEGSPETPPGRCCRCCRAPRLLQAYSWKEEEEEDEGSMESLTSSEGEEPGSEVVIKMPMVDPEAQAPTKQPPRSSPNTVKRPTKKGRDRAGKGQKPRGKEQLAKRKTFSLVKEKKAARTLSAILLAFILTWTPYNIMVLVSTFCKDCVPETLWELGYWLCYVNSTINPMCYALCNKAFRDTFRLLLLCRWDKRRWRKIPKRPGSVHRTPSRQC
How it was run: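 Each compound was tested at 15 concentrations across three independent runs on dye-loaded CHO cells stably expressing human CHRM1, reading intracellular calcium fluorescence kinetically at 1 sec intervals.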

[12] = cAMP Responsive Elements (CRE) small molecule agonists, cell-based qHTS assay (AID 1963590)
How it was run: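 Cell line: CRE-bla HEK 293T; medium DMEM/10% dialyzed FBS/0.1 mM NEAA/1 mM pyruvate/25 mM HEPES; 3 h compound exposure; beta-lactamase FRET readout after 2 h substrate loading at RT.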

[13] = cAMP Responsive Elements (CRE) small molecule antagonists, cell-based qHTS assay (AID 1963591; active means well fitted inhibition curve with a large enough effect in the signal ratio in the repeat runs, not every such curve was filed as active; the % refers to the signal ratio)
How it was run: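 Inhibition of NKH477-driven (0.25 uM final) CRE-beta-lactamase signal in HEK293T cells, 3 h compound exposure at 37 °C, detected by FRET substrate fluorescence.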

[14] = biological target: Beta-2 adrenergic receptor (Homo sapiens) (UniProt P07550); assay: Adrenergic beta2 receptor (ADRB2) small molecule antagonists, cell-based qHTS assay (AID 1963592); further: series mostly up to about 92 µM; nearly all actives have a fitted effect of over 50% in size
Sequence of Beta-2 adrenergic receptor (Homo sapiens) (P07550 whole entry, looked up): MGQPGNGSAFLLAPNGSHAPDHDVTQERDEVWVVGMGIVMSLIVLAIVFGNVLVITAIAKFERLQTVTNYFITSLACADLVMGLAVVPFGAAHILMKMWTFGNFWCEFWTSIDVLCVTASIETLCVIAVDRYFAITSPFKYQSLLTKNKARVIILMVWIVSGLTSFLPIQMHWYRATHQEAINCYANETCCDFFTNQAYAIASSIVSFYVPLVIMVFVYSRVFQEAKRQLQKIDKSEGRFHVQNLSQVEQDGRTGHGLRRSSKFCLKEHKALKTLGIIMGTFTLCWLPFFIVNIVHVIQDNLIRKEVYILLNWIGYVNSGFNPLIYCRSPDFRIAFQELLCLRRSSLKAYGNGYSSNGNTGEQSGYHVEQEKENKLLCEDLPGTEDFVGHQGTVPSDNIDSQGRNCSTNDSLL
How it was run: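 Cells (CHO, stable ADRB2 overexpression) incubated 18-20hr at 37C; compounds added from DMSO; agonist mix (1nM isoproterenol, 100uM IBMX, 25uM Ro-20-1724) added; 0.5hr RT; d2-cAMP and anti-cAMP-cryptate added; 1hr RT; 665/615 nm read.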

[15] = biological target: D(2) dopamine receptor (Homo sapiens) (UniProt P14416); assay: Dopamine D2 receptor (DRD2) small molecule agonists, cell-based qHTS assay (AID 1963594); further: nearly all actives have a fitted effect of over 35% in size
Sequence of D(2) dopamine receptor (Homo sapiens) (P14416 whole entry, looked up): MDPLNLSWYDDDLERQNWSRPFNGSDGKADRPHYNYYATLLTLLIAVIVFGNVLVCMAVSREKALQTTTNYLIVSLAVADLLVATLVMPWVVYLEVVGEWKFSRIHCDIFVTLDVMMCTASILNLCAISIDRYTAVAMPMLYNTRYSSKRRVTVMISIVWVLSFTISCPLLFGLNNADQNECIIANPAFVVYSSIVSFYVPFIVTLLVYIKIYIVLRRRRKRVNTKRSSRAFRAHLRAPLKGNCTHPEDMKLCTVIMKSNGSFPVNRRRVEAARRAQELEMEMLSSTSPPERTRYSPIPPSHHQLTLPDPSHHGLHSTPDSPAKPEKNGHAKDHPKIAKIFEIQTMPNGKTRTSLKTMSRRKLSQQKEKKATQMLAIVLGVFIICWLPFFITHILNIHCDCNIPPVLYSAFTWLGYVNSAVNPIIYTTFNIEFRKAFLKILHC
How it was run: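 HEK293 cells stably expressing DRD2 were cultured 24 h at 37 C, then given Ro20-1724 (0.1 mM final) and compounds for 10 min at room temperature. NKH477 (200nM) was then added for 30 min. cAMP was read by HTRF.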

[16] = biological target: D(2) dopamine receptor (Homo sapiens) (UniProt P14416); assay: Dopamine D2 receptor (DRD2) small molecule antagonists, cell-based qHTS assay (AID 1963595; active means well fitted inhibition curve with a large enough effect in the signal ratio in the repeat runs, with a control signal flat; the % refers to the signal ratio)
How it was run: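 Readout: HTRF cAMP, cAMP-d2 competing with cellular cAMP for anti-cAMP cryptate, read after 1 h. Cells: DRD2-HEK293. Conditions: 0.1 mM Ro20-1724, 12 nM quinpirole, 200 nM NKH477, 30 min RT.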

[17] = p53 small molecule agonists, cell-based qHTS assay with rat liver microsomes: qHTS cell viability counter screen (AID 1963580); further: nearly all actives have a fitted effect of over 45% in size
How it was run: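 p53RE-bla HCT-116 cells (4,000/well) rested 5 h at 37 C, then given Tox21 compounds in DMSO with rat liver microsomes (0.5 mg/mL final) plus NADPH (0.5 mg/mL final) for 16 h at 37 C. Viability read by CellTiter-Glo luminescence after 30 min at room temperature.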

[18] = biological target: Muscarinic acetylcholine receptor M1 (Homo sapiens) (UniProt P11229); assay: Cholinergic receptor muscarinic 1 (CHRM1) small molecule antagonists, cell-based qHTS assay (AID 1963588); further: nearly all actives have a fitted effect of over 40% in size
How it was run: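 CHRM1-CHO calcium-flux assay, antagonist mode. Cells were seeded 18 h, dye-loaded 1 h at 37 C and given compound for 5 min at RT, then acetylcholine was added at 50nM. FDSS fluorescence was read 3 min; 15 concentrations, three runs.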

[19] = biological target: Beta-2 adrenergic receptor (Homo sapiens) (UniProt P07550); assay: Adrenergic beta2 receptor (ADRB2) small molecule agonists, cell-based qHTS assay (AID 1963593);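 further: CHO cells stably overexpressing human ADRB2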
How it was run: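 CHO cells stably over-expressing ADRB2 were plated overnight at 37C, then dosed with compounds plus a stimulation mix containing 100uM IBMX and 25uM Ro-20-1724 for 0.5hr at room temperature. cAMP was measured by HTRF competition, 1hr.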

[20] = G protein-coupled receptor (GPCR) small molecule agonists, calcium flux assay: HEK293 wild type cell line counter screen (AID 1920065)
How it was run: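 Readout: fluorescence at 480 nm excitation/540 nm emission, sampled at 1 s intervals for 3 min. Cells had been cultured 18 h, then dye-loaded 1 h at 37 C before compound or ATP addition.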

## Cc1ccc(S(=O)(=O)N=C=O)cc1
[1]
  Potency: inactive
[2]
  Potency: inactive
[3]
  Potency: inactive
[4]
  Potency: inactive
[5]
  Potency: inactive
[6]
  Potency: inactive
[7]
  Potency: inactive
[8]
  Potency: inactive
[9]
  Potency: inactive
[10]
  Potency: inactive
[11]
  Potency: inactive
[12]
  Potency: inactive
[13]
  Potency: inactive
[14]
  Potency: inactive
[15]
  Potency: inactive
[16]
  Potency: inactive

## CCCOC(=O)c1ccccc1
[1]
  Potency: inactive
[2]
  Potency: inactive
[3]
  Potency: inactive
[4]
  Potency: inactive
[5]
  Potency: inactive
[6]
  Potency: inactive
[17]
  Potency: inactive
[8]
  Potency: inactive
[18]
  Potency: inactive
[11]
  Potency: inactive
[12]
  Potency: inactive
[13]
  Potency: inactive
[14]
  Potency: inactive
[15]
  Potency: inactive

## Cc1cccc(C(=O)O)c1
[1]
  Potency: inactive
[2]
  Potency: inactive
[3]
  Potency: inactive
[4]
  Potency: inactive
[5]
  Potency: inactive
[6]
  Potency: inactive
[17]
  Potency: inactive
[7]
  Potency: inactive
[8]
  Potency: inactive
[9]
  Potency: inactive
[10]
  Potency: inactive
[18]
  Potency: inactive
[11]
  Potency: inactive
[12]
  Potency: inactive
[14]
  Potency: inactive
[19]
  Potency: inactive
[15]
  Potency: inactive
[16]
  Potency: inactive

## Nc1ccc(S(=O)(=O)c2ccc(N)cc2)cc1
[1]
  Potency: inactive
[2]
  Potency: inactive and 27.3 µM (active)
[3]
  Potency: inactive
[4]
  Potency: inactive
[5]
  Potency: inactive
[6]
  Potency: inactive
[17]
  Potency: inactive
[7]
  Potency: inactive
[9]
  Potency: inactive
[18]
  Potency: inactive
[11]
  Potency: inactive
[12]
  Potency: inactive
[13]
  Potency: inactive
[14]
  Potency: inactive
[19]
  Potency: inactive
[15]
  Potency: inactive
[16]
  Potency: inactive

## Cc1cccc(O)c1C
[1]
  Potency: inactive
[2]
  Potency: inactive
[3]
  Potency: inactive
[4]
  Potency: inactive
[5]
  Potency: inactive
[6]
  Potency: inactive
[17]
  Potency: inactive
[7]
  Potency: inactive
[8]
  Potency: inactive
[9]
  Potency: inactive
[10]
  Potency: inactive
[18]
  Potency: inactive
[11]
  Potency: inactive
[12]
  Potency: inactive
[13]
  Potency: inactive
[14]
  Potency: inactive
[19]
  Potency: inactive
[16]
  Potency: inactive

## O=C(C1CCCCC1)N1CC(=O)N2CCc3ccccc3C2C1 (stereo not given)
[1]
  Potency: inactive
[2]
  Potency: inactive
[3]
  Potency: inactive
[4]
  Potency: inactive
[20]
  Potency: inactive
[14]
  Potency: inactive
[15]
  Potency: inactive
[16]
  Potency: inactive

## C1COCCN1
[1]
  Potency: inactive
[2]
  Potency: inactive
[3]
  Potency: inactive
[4]
  Potency: inactive
[5]
  Potency: inactive
[6]
  Potency: inactive
[17]
  Potency: inactive
[7]
  Potency: inactive
[8]
  Potency: inactive
[9]
  Potency: inactive
[10]
  Potency: inactive
[18]
  Potency: inactive
[11]
  Potency: inactive
[13]
  Potency: inactive
[14]
  Potency: inactive
[19]
  Potency: inactive
[15]
  Potency: inactive
[16]
  Potency: inactive

## CCCc1cc(=O)[nH]c(=S)[nH]1
[1]
  Potency: inactive
[2]
  Potency: inactive
[3]
  Potency: inactive
[4]
  Potency: inactive
[5]
  Potency: inactive
[6]
  Potency: inactive
[17]
  Potency: inactive
[7]
  Potency: inactive
[8]
  Potency: inactive
[12]
  Potency: inactive
[13]
  Potency: inactive
[14]
  Potency: inactive
[19]
  Potency: inactive
[15]
  Potency: inactive
[16]
  Potency: inactive

## CCCCOCCOCCOC(C)=O
[1]
  Potency: inactive
[2]
  Potency: inactive
[3]
  Potency: inactive
[4]
  Potency: inactive
[5]
  Potency: inactive
[17]
  Potency: inactive
[7]
  Potency: inactive
[8]
  Potency: inactive
[9]
  Potency: inactive
[10]
  Potency: inactive
[11]
  Potency: inactive
[12]
  Potency: inactive
[13]
  Potency: inactive
[19]
  Potency: inactive
[15]
  Potency: inactive
[16]
  Potency: inactive
